Results reported in PubChem BioAssay AID652042 (Broad Institute, 2013).
Out of some 1,100 compounds screened, about 350 (32%) were called active. No rule for the calls is given here. Not all results are given here. Entries with a potency or affinity are not part of this list.

experiment: CEM21 lymphoblast cell cytotoxicity, dose response, cytotoxicity control for viral fusion inhibitor project, CellTiter-Glo luminescence, cherry-picked (AID 652042); details: CEM21 cells viability, CellTiter-Glo ATP luminescence, 24 h; series mostly up to 35 µM

Row | SMILES | activity change, negative = cytotoxicity
1 | O=C1c2cccnc2C(Nc2ccc(S(=O)(=O)N3CCCCC3)cc2)N1Cc1ccccc1 (centres undefined) | inactive
2 | CCc1ccc(C(=O)CN2C(=O)NC(C)(c3ccc(C)cc3)C2=O)cc1 (centres undefined) | inactive
3 | Nc1ccc(S(=O)(=O)c2ccc(N3CCOCC3)c(N)c2)cc1 | inactive
4 | CN(C)CC(=O)Nc1ccc2c(c1)[C@H]1C[C@H](CC(=O)NCc3cccc(F)c3)O[C@@H](CO)[C@H]1O2 | inactive
5 | COc1ccc(OC)c(NC(=O)COc2ccc3c(c2)CCC3)c1 | inactive
6 | Cc1ccc(C(C(=O)NC(C)(C)C)N(Cc2cccs2)C(=O)c2csnn2)cc1 (centres undefined) | inactive
7 | O=C(C[C@H]1C[C@@H]2c3cc(NS(=O)(=O)c4ccc(F)cc4)ccc3O[C@@H]2[C@H](CO)O1)NCCc1ccccc1 | inactive
8 | O=C(C[C@@H]1C[C@@H]2c3cc(NC(=O)C4CCC4)ccc3O[C@@H]2[C@@H](CO)O1)NCc1ccc2c(c1)OCO2 | inactive
9 | O=C(C[C@@H]1C[C@H]2c3cc(NC(=O)C4CCOCC4)ccc3O[C@H]2[C@@H](CO)O1)NCc1ccccc1 | inactive
10 | COCCNC(=O)C[C@@H]1C[C@H]2c3cc(N(C)C)ccc3O[C@H]2[C@@H](CO)O1 | inactive
11 | O=C(C[C@H]1C[C@H]2c3cc(NC(=O)C4CCC4)ccc3O[C@H]2[C@H](CO)O1)NCc1ccc2c(c1)OCO2 | inactive
12 | O=C(C[C@H]1C[C@H]2c3cc(NS(=O)(=O)c4ccc(F)cc4)ccc3O[C@H]2[C@@H](CO)O1)NCc1ccccc1F | inactive
13 | CCOC(=O)[C@H]1[C@H]2COc3ccccc3[C@@H]2N2C(=O)c3c(C)cc(C)cc3NC(=O)[C@@]12C | inactive
14 | O=C(C[C@@H]1C[C@@H]2c3cc(NC(=O)C4CCOCC4)ccc3O[C@@H]2[C@H](CO)O1)NCc1ccccc1F | inactive
15 | Cc1ccc(S(=O)(=O)N(C)c2ccc(C(=O)N3CCN(Cc4ccc5c(c4)OCO5)CC3)cc2)cc1 | inactive
16 | CCC1(c2ccccc2)NC(=O)N(CC(=O)Nc2cc(S(=O)(=O)N3CCCCC3)ccc2OC(C)C)C1=O (centres undefined) | inactive
17 | c1ccc2c(c1)OCC(c1csc3ncnc(N4CCOCC4)c13)O2 (centres undefined) | inactive
18 | COc1ccc([C@@H]2[C@@H]3C(=O)N(C(C)(C)C)C(=O)[C@@H]3[C@]3(CC(C)C)C(=O)N(c4ccccc4)C(=O)N23)cc1 | inactive
19 | CCS(=O)(=O)N[C@H]1CC[C@@H](CC(=O)NCc2ccc(Cl)cc2)O[C@@H]1CO | inactive
20 | CC12CC3CC(C)(C1)CC(C(=O)NCc1ccncc1)(C3)C2 | inactive
21 | CCc1ccc([C@H]2[C@@H]3C(=O)C[C@@H]4C(=O)N(Cc5ccccc5)C(=O)[C@@H]4[C@@H]3CN2S(=O)(=O)c2ccc(C)cc2)cc1 | inactive

Row | SMILES | activity change, negative = cytotoxicity
22 | CC(=O)c1c(O)cc2c3c1OC(C)(C)C1CCC(C)(CC31)O2 (centres undefined) | inactive
23 | Cc1nc2ccccc2n1CC(=O)NCc1ccccc1 | inactive
24 | CCS(=O)(=O)N1Cc2ccccc2CC1C(=O)NC(C)C12CC3CC(CC(C3)C1)C2 (centres undefined) | inactive
25 | CCOC(=O)[C@@H]1[C@H]2COc3cc(OC)ccc3[C@H]2N2C(=O)N(c3cccc(F)c3)C(=O)[C@@]12C | inactive
26 | CCOC(=O)[C@@H]1[C@H]2COc3ccc(Br)cc3[C@@H]2N2C(=O)N(c3ccc(F)cc3)C(=O)[C@@]12C | inactive
27 | O=C(C[C@@H]1C[C@H]2c3cc(NC(=O)Nc4ccccc4)ccc3O[C@H]2[C@H](CO)O1)NCc1cccnc1 | inactive
28 | Cc1ccc(S(=O)(=O)N2CCN(S(=O)(=O)c3ccc(C)cc3)C2c2ccccc2)cc1 | inactive
29 | c1ccc(CSc2nnc([C@@H]3CCCN3)o2)cc1 | inactive
30 | O=C(C1CCCCC1)N1CCCC(c2nc3c(nnn3Cc3ccccc3)c(=O)[nH]2)C1 (centres undefined) | inactive
31 | CCN(C[C@H]1N[C@@](CC)(C(=O)OC)[C@H]2C(=O)N(Cc3ccccc3)C(=O)[C@@H]12)S(=O)(=O)c1ccc(C)cc1 | inactive
32 | CCN(C[C@H]1N[C@@](C)(C(=O)OC)[C@H]2C(=O)N(Cc3ccccc3)C(=O)[C@@H]12)S(=O)(=O)c1ccc(C)cc1 | inactive
33 | O=C(c1ccc(Cl)cc1)N1CCCCC(Sc2nnc(-c3ccc4c(c3)OCO4)o2)C1=O (centres undefined) | inactive
34 | Cc1cc(C)c(S(=O)(=O)N2CCN=C2c2ccccc2)cc1C | inactive
35 | c1ccc2c(N3CCCCC3)ncnc2c1 | inactive
36 | CC(C)[C@H](CN(N=O)[C@@H](Cc1ccccc1)CN(C)N=O)N(CCc1ccccc1)N=O | inactive
37 | Cc1ccccc1-n1c(=O)c2ccccc2n2cnnc12 | inactive
38 | COc1ccc(C(=O)NCCc2ccc(Cl)cc2)cc1S(=O)(=O)N1CCCCC1C (centres undefined) | inactive
39 | COc1ccc(NC(=O)C(=O)NCC2CCCN2S(=O)(=O)c2cccs2)cc1 (centres undefined) | inactive
40 | O=C(CN(c1cc(C(F)(F)F)ccc1Cl)S(=O)(=O)c1ccccc1)NCc1cccnc1 | inactive
41 | CC(C)(C)N1C(=O)[C@H]2[C@@H](c3ccc(Br)cc3)N3C(=O)N(c4ccccc4)C(=O)[C@@]3(C)[C@H]2C1=O | inactive
42 | COc1ccc(Nc2ncc(C(=O)N3CCN(c4ccc(F)cc4)CC3)c3ccccc23)cc1 | inactive

Row | SMILES | activity change, negative = cytotoxicity
43 | CO[C@H]1CN(C)C(=O)c2cc(NC(=O)c3ccc(F)cc3)ccc2OC[C@H](C)N(C(=O)CN(C)C)C[C@@H]1C | inactive
44 | COc1ccccc1OCC(=O)c1[nH]c(C)c(C(C)=O)c1C | inactive
45 | Cc1cccc2cc3c(N)c(C#N)sc3nc12 | inactive
46 | O=C1CCCc2c1[nH]c1ccc(Cl)cc21 | inactive
47 | O=C(NNS(=O)(=O)c1ccc(F)cc1F)C1Cc2c(ccc3ccccc23)O1 (centres undefined) | inactive
48 | C[C@@H]1CN([C@H](C)CO)C(=O)c2cc(NC(=O)Nc3ccccc3)ccc2O[C@@H]1CN(C)S(=O)(=O)c1ccccc1 | inactive
49 | COc1ccc(S(=O)(=O)Nc2ccc3c(c2)CC(=O)N([C@@H](C)CO)C[C@H](C)[C@H](CN(C)S(=O)(=O)c2ccc(C)cc2)O3)cc1 | inactive
50 | C[C@@H]1CN([C@@H](C)CO)S(=O)(=O)c2ccc(-c3ccccc3)cc2O[C@H]1CN(C)S(C)(=O)=O | inactive
51 | Cc1ccc(S(=O)(=O)N(C)C[C@H]2Oc3cc(-c4cccc(F)c4)ccc3S(=O)(=O)N([C@H](C)CO)C[C@H]2C)cc1 | inactive
52 | COc1ccc([C@@H]2[C@@H]3C(=O)N(C(C)(C)C)C(=O)[C@@H]3[C@]3(CC(C)C)C(=O)N(c4cccc(Br)c4)C(=O)N23)cc1 | inactive
53 | COc1ccc(Cn2nnnc2C(c2cc3cccc(C)c3[nH]c2=O)N2CCOCC2)cc1 (centres undefined) | inactive
54 | COc1ccc(C(C(=O)NC2CCCC2)N(C(=O)c2ccoc2C)c2ccc(C)cc2)cc1 (centres undefined) | inactive
55 | O=C(NCc1ccco1)c1ccc(Cn2c(=O)c3ccccc3n(Cc3cccc(F)c3)c2=O)cc1 | inactive
56 | CCC(=O)N(C)C(c1ccccc1Cl)c1nnnn1-c1c(C)cccc1C (centres undefined) | inactive
57 | CCCCCCOc1ccc(OC(=O)c2ccncc2)cc1 | inactive
58 | O=C(Nc1ccc(CN2CCS(=O)(=O)CC2)cc1)c1ccc(C(F)(F)F)cc1 | inactive
59 | C[C@@H]1CNC(=O)c2c(C(=O)N(C)Cc3ccccc3)ncn21 | inactive
60 | O=C1[C@H]2[C@@H](C3CC3)N3C(=O)CN(CC4CC4)C(=O)[C@@]3(Cc3ccccc3)[C@H]2C(=O)N1c1ccccc1 | inactive
61 | CC1(C(=O)N/N=C/c2cc3c(cc2Br)OCO3)CC1(Br)Br (centres undefined) | inactive
62 | COc1cc(/C=N/NS(=O)(=O)c2ccc(C)cc2)ccc1OCc1ccc(C(=O)O)cc1 | inactive
63 | Cc1ccsc1/C=N/Nc1cccc(C(=O)O)c1 | inactive

Row | SMILES | activity change, negative = cytotoxicity
64 | CC1(C(=O)N/N=C/c2ccc3c(c2)OCO3)CC1(Br)Br (centres undefined) | inactive
65 | CCCn1c(=S)[nH]c2cc(C(=O)N3CCCC(C(=O)OCC)C3)ccc2c1=O (centres undefined) | inactive
66 | Cc1cc(C(=O)CN2C(=O)c3ccccc3S2(=O)=O)c(C)n1CC1CCCO1 (centres undefined) | inactive
67 | O=C(NC1=NCCS1)C1COc2ccccc2O1 (centres undefined) | inactive
68 | COC(=O)c1ccc(NC(=O)c2ccc(CN3CCOCC3)cc2)cc1 | inactive
69 | O=C(Nc1ccc(S(=O)(=O)N2CCCC2)cc1)c1ccc(CN2CCOCC2)cc1 | inactive
70 | O=S(=O)(c1ccc(Cl)cc1)N1CCCN(c2nc3ccc(Cl)cc3s2)CC1 | inactive
71 | O=C(CC1C(=O)NCCN1Cc1cccc(F)c1)NC1CCCCC1 (centres undefined) | inactive
72 | CC(C)(C)c1ccc(OCCC(=O)Nc2cccc(S(=O)(=O)N3CCOCC3)c2)cc1 | inactive
73 | COc1ccc(NC(=O)Nc2ccc3c(c2)N(C)C(=O)CS3)cc1Cl | inactive
74 | CCOc1ccccc1N(C(=O)CNC(=O)c1ccco1)C(C(=O)NC1CCCC1)c1cccnc1 (centres undefined) | inactive
75 | CCOc1ccc(S(=O)(=O)NCc2ccncc2)cc1 | inactive
76 | O=C(C[C@@H]1C[C@H]2c3cc(NC(=O)C4CCOCC4)ccc3O[C@H]2[C@H](CO)O1)NCc1ccccc1F | inactive
77 | CC(C)NC(=O)Nc1ccc2c(c1)C(=O)N([C@@H](C)CO)C[C@@H](C)[C@@H](CN(C)C(=O)CCC(F)(F)F)OCCCC[C@@H](C)O2 | inactive
78 | CO[C@H]1CN(C)C(=O)c2cc(NC(C)=O)ccc2OC[C@@H](C)N(Cc2nccs2)C[C@H]1C | inactive
79 | COc1ccccc1NC(=O)N[C@@H]1C=C[C@H](CC(=O)NCc2ccc(Cl)c(Cl)c2)O[C@@H]1CO | inactive
80 | CC(NC(=O)CN(C)CC(=O)Nc1ccc(Cl)c(C(F)(F)F)c1)c1ccccc1 (centres undefined) | inactive
81 | Cc1cccc(N2C(=O)N3[C@H](c4ccc(Br)cc4)[C@@H]4C(=O)N(C(C)(C)C)C(=O)[C@@H]4[C@]3(C)C2=O)c1 | inactive
82 | COc1cc2c(c(OC)c1OC)[C@@]1(c3ccccc3)CCCC[C@H]1[C@@H]2NC(=O)C(F)(F)F | inactive
83 | Cc1ccccc1OCCCCn1cnc2ccccc21 | inactive
84 | CC[C@]1(C(=O)OC)[C@H]2C(=O)N(Cc3ccccc3)C(=O)[C@H]2[C@H]2CN=C(SCc3ccccc3)N21 | inactive
